Experimental data reported in PubChem BioAssay AID1159580 (chemical genetic matrix, 2015).
Values joined by “and” are separate entries in the source; they are usually repeats but may differ in a detail not shown here. Equal entries are not always repeated. The whole screen tested about 5,500 compounds, of which about 2,000 (36%) were called active. Inconclusive results (about 18%) are left out. Rule as the data show it: active = normalized growth mostly below about 0.91 (no sharp cut-off); inconclusive = no clear call, values can overlap the other calls; inactive = mostly above about 0.92. This is one part of the list.

Experiment: chemical genetic growth profiling, strain panel (AID 1159580);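 also: tested at 20 µM; growth read once vehicle control cultures reached saturation at 30 °C; 1 = growth at the plate median or of vehicle wells; lower values mean less growth of the strain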
Settings: S. cerevisiae deletion strains, growth OD

Measured: normalized growth

CN1CCN2c3ccccc3Cc3ccccc3C2C1 (stereo unspecified)
inactive: locus YAL013W, strain DEP1, active compounds read low 1.01 and 0.984 | locus YAL021C, strain ccr4, active compounds read low 0.97 | locus YAL026C, strain drs2, active compounds read low 0.999 | locus YAL030W, strain snc1, active compounds read low 1 | locus YAL040C, strain CLN3, active compounds read low 1.01 | locus YBL061C, strain skt5, active compounds read low 0.998 | locus YBR009C, strain hhf1, active compounds read low 0.987 | locus YBR021W, strain FUR4, active compounds read low 0.992 | locus YBR023C, strain chs3, active compounds read low 0.994 | locus YBR171W, strain sec66, active compounds read low 1.02 | locus YBR229C, strain ROT2, active compounds read low 1.01 | locus YBR231C, strain swc5, active compounds read low 0.996 | locus YBR279W, strain paf1, active compounds read low 1 | locus YCL011C, strain gbp2, active compounds read low 1 | locus YCL016C, strain dcc1, active compounds read low 0.994 | locus YCL029C, strain bik1, active compounds read low 0.99 | locus YCL061C, strain MRC1 (second series), active compounds read low 0.995 | locus YCL061C, strain MRC1, active compounds read low 0.999 | locus YCL069W, strain vba3, active compounds read low 0.998 | locus YCR088W, strain abp1, active compounds read low 1 | locus YDL005C, strain med2, active compounds read low 1.01 | locus YDL035C, strain GPR1, active compounds read low 1.03 | locus YDL040C, strain nat1, active compounds read low 1 | locus YDL074C, strain BRE1, active compounds read low 1.03 | locus YDL101C, strain DUN1, active compounds read low 1.02 | locus YDL134C, strain PPH21, active compounds read low 1.01 | locus YDL185W, strain tfp1, active compounds read low 0.982 | locus YDL192W, strain arf1, active compounds read low 0.989 | locus YDR001C, strain nth1, active compounds read low 1.01 | locus YDR069C, strain doa4, active compounds read low 0.986 | locus YDR101C, strain arx1, active compounds read low 0.985 | locus YDR137W, strain rgp1, active compounds read low 1.01 | locus YDR150W, strain NUM1, active compounds read low 1.01 and 0.988 | locus YDR159W, strain sac3, active compounds read low 0.988 | locus YDR162C, strain NBP2, active compounds read low 1.05 | locus YDR195W, strain ref2 0.972 | locus YDR297W, strain sur2, active compounds read low 1.01 | locus YDR318W, strain mcm21, active compounds read low 0.979 | locus YDR334W, strain swr1, active compounds read low 1 | locus YDR335W, strain msn5, active compounds read low 1 | locus YDR363W, strain ESC2, active compounds read low 0.983 | locus YDR388W, active compounds read low 0.99 | locus YDR392W, strain spt3, active compounds read low 0.881 | locus YDR502C, strain sam2, active compounds read low 0.982 | locus YEL003W, strain gim4, active compounds read low 0.997 | locus YEL037C, strain rad23, active compounds read low 1 | locus YEL061C, strain CIN8 (second series), active compounds read low 1.01 | locus YEL061C, strain CIN8, active compounds read low 1.01 | locus YER002W, strain NOP16, active compounds read low 0.998 | locus YER015W, strain faa2, active compounds read low 1 | locus YER016W, strain bim1, active compounds read low 0.991 | locus YER110C, active compounds read low 0.985 | locus YER111C, strain swi4, active compounds read low 0.993 | locus YER155C, strain BEM2 (second series), active compounds read low 0.978 | locus YER155C, strain BEM2, active compounds read low 1.01 | locus YER167W, strain BCK2, active compounds read low 1.02 | locus YFR010W, strain ubp6, active compounds read low 1.01 | locus YGL078C, strain dbp3, active compounds read low 0.981 | locus YGL086W, strain mad1, active compounds read low 0.988 | locus YGL167C, strain pmr1, active compounds read low 1 | locus YGL173C, strain kem1, active compounds read low 1.01 | locus YGL227W, strain vid30, active compounds read low 1.01 | locus YGL240W, strain doc1, active compounds read low 0.979 | locus YGL248W, strain PDE1, active compounds read low 1.01 | locus YGL253W, strain hxk2, active compounds read low 1.01 | locus YGR078C, strain PAC10, active compounds read low 1.03 and 1.01 | locus YGR135W, strain pre9, active compounds read low 0.977 | locus YGR229C, strain SMI1, active compounds read low 1.01 and 0.95 | locus YGR252W, strain gcn5, active compounds read low 0.964 | locus YHR013C, strain ard1, active compounds read low 0.939 | locus YHR027C, strain rpn1, active compounds read low 1 | locus YHR030C, strain SLT2, active compounds read low 1.01 and 0.992 | locus YHR079C, strain IRE1 (second series), active compounds read low 0.987 | locus YHR079C, strain IRE1, active compounds read low 0.987 | locus YHR094C, strain hxt1, active compounds read low 0.989 | locus YHR129C, strain ARP1, active compounds read low 1.01 | locus YHR142W, strain chs7, active compounds read low 0.997 | locus YHR200W, strain rpn10, active compounds read low 0.995 | locus YIL066C, strain RNR3, active compounds read low 1.02 | locus YIL073C, strain SPO22, active compounds read low 1.01 | locus YIL125W, strain kgd1, active compounds read low 0.989 | locus YIR030C, strain dcg1, active compounds read low 0.984 | locus YJL092W, strain hpr5, active compounds read low 1 | locus YJL095W, strain BCK1 (second series), active compounds read low 0.999 | locus YJL095W, strain BCK1, active compounds read low 1.01 and 0.988 | locus YJL115W, strain asf1, active compounds read low 1 | locus YJL129C, strain trk1, active compounds read low 0.99 | locus YJL134W, strain LCB3, active compounds read low 1.01 | locus YJL154C, strain vps35, active compounds read low 1 | locus YJL164C, strain tpk1, active compounds read low 0.978 | locus YJL166W, strain qcr8, active compounds read low 0.987 | locus YJL168C, strain set2, active compounds read low 0.991 | locus YJL187C, strain SWE1 (second series), active compounds read low 1.01 | locus YJL187C, strain SWE1, active compounds read low 1 | locus YJR043C, strain POL32, active compounds read low 1 | locus YJR066W, strain TOR1, active compounds read low 0.932
